# Inconclusive results are not listed. Activity calls are given as the source filed them. Unless noted, calls follow the shape of the dose curve; as a rule, active = well fitted curve in the direction sought with a large enough effect; inconclusive = small, poorly fitted or top-dose-only effect, or another doubt; inactive = no such curve, though single readings can be large; an effect the other way counts as inactive or inconclusive.
# Key:
# [1] = molecular target: Catechol O-methyltransferase (Homo sapiens) (UniProt P21964); assay: Confirmatory Screen for Target Class Profiling of Small Molecule Inhibitors of Methyltransferases (AID 1745852; calls by dose curve; also: potency is read from the fitted curve at half-maximal effect; as to activity change, negative = inhibition: % is scaled to controls: 0 for no effect and ±100 for the full control effect); settings: MTase-Glo luminescence, SAH detection, recombinant enzyme; measured here: COMT max response; stronger effect = lower value
# Chain of Catechol O-methyltransferase (Homo sapiens) (P21964 whole entry, looked up): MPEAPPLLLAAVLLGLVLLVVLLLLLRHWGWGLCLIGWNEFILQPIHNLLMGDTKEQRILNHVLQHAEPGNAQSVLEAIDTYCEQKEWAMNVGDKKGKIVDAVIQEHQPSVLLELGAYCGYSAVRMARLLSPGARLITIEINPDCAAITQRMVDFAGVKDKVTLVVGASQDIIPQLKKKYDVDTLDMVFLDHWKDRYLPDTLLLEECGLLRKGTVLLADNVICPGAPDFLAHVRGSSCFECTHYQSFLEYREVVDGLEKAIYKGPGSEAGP
# [2] = molecular target: Guanidinoacetate N-methyltransferase (Homo sapiens) (UniProt Q14353); assay: as above; settings: activity change, negative = inhibition: at 57.3 µM (top of the series) unless noted
# [3] = molecular target: Nicotinamide N-methyltransferase (Homo sapiens) (UniProt P40261); assay: as above; settings: MTase-Glo luminescence, SAH detection, recombinant enzyme; measured here: NNMT max response; stronger effect = lower value
# Chain of Nicotinamide N-methyltransferase (Homo sapiens) (P40261 whole entry, looked up): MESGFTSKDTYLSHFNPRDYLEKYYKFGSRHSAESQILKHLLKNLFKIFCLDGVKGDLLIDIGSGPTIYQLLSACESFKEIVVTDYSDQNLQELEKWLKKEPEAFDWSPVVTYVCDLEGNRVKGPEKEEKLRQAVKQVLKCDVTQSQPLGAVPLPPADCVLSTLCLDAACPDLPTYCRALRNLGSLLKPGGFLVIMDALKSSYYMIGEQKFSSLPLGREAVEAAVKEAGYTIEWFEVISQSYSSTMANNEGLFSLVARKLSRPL
# [4] = molecular target: Phenylethanolamine N-methyltransferase (Homo sapiens) (UniProt P11086); assay: as above; settings: MTase-Glo luminescence, SAH detection, recombinant enzyme; measured here: PNMT max response; stronger effect = lower value
# Chain of Phenylethanolamine N-methyltransferase (Homo sapiens) (P11086 whole entry, looked up): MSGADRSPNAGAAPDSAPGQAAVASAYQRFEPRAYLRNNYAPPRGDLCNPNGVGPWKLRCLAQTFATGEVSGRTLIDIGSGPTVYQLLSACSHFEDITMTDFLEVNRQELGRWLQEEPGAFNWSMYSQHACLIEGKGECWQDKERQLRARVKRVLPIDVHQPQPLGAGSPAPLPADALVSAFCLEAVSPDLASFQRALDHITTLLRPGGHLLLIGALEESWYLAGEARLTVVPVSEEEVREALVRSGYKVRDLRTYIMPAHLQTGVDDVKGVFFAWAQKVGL
# [5] = molecular target: DNA repair nuclease/redox regulator APEX1 (Homo sapiens) (UniProt P27695); assay: qHTS Validation Assay for Inhibitors of the Human Apurinic/apyrimidinic Endonuclease 1 (APE1) (AID 1705;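 also: TAMRA fluorescence gain over two minutes as APE1 cuts a quenched THF abasic duplex; % is scaled to controls: 0 for no effect and ±100 for the full control effect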)
# Chain of DNA repair nuclease/redox regulator APEX1 (Homo sapiens) (P27695 whole entry, looked up): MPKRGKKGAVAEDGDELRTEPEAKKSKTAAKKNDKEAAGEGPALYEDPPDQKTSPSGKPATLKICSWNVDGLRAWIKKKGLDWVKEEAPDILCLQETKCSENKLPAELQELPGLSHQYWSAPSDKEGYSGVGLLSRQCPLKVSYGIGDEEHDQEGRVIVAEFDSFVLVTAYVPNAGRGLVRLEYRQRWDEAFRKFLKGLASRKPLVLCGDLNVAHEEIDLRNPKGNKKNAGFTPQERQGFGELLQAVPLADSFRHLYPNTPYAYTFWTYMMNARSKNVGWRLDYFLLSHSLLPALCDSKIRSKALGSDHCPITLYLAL
# Summary of the method: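 Activity read as rising fluorescence (598 nm emission, 525 nm excitation) from incision of a TAMRA/BHQ-2 duplex carrying a THF abasic site (50 nM). Compound and enzyme sat 15 min at RT before substrate start; signal change between first and third 60-s reads.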
# [6] = molecular target: Endonuclease 4 (Escherichia coli (strain K12)) (UniProt P0A6C1); assay: Counterscreen for APE1 Inhibitors: qHTS Validation Assay for Inhibitors of Endonuclease IV (AID 1708); also: % is scaled to controls: 0 for no effect and ±100 for the full control effect
# Summary of the method: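 E. coli EndoIV at 2 nM final, preincubated 15 min at room temperature with compound, then 50 nM TAMRA/BHQ-2 THF abasic-site duplex added. Buffer: 50 mM Tris-HCl pH 7.5, 50 mM NaCl, 2 mM MgCl2, 1 mM DTT, 0.01% Tween-20. Kinetic fluorescence increase, third minus first read.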
# [7] = qHTS for differential inhibitors of proliferation of Plasmodium falciparum line 7G8 (AID 1815);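 also: potency is read from the fitted curve at half-maximal effect; parasite growth measured after three days of incubation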
# [8] = qHTS for differential inhibitors of proliferation of Plasmodium falciparum line GB4 (AID 1816); settings: Potency: Plasmodium falciparum GB4 proliferation inhibition;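 also: potency is read from the fitted curve at half-maximal effect; parasite growth measured after 72 h incubation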
# [9] = qHTS for differential inhibitors of proliferation of Plasmodium falciparum line 3D7 (AID 1876); also: potency is read from the fitted curve at half-maximal effect
# [10] = qHTS for differential inhibitors of proliferation of Plasmodium falciparum line D10 (AID 1877);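 also: potency is read from the fitted curve at half-maximal effect; parasites grown with compound for 72 h before DNA staining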
# [11] = qHTS for differential inhibitors of proliferation of Plasmodium falciparum line W2 (AID 1883); settings: Potency: Plasmodium falciparum W2 proliferation inhibition;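 also: potency is read from the fitted curve at half-maximal effect; parasites grown with compound for 72 h before lysis and staining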
# [12] = qHTS for differential inhibitors of proliferation of Plasmodium falciparum line HB3 (AID 1886); settings: Potency: Plasmodium falciparum HB3 proliferation inhibition;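 also: potency is read from the fitted curve at half-maximal effect; parasites grown with compound for 72 h before SYBR Green readout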
# [13] = molecular target: ATP-dependent DNA helicase Q1 (Homo sapiens) (UniProt P46063); assay: qHTS Validation Assay for Inhibitors of RecQ-Like Dna Helicase 1 (RECQ1) (AID 2353);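 also: plate controls were DMSO vehicle for no effect and enzyme-free control for full effect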
# Chain of ATP-dependent DNA helicase Q1 (Homo sapiens) (P46063 whole entry, looked up): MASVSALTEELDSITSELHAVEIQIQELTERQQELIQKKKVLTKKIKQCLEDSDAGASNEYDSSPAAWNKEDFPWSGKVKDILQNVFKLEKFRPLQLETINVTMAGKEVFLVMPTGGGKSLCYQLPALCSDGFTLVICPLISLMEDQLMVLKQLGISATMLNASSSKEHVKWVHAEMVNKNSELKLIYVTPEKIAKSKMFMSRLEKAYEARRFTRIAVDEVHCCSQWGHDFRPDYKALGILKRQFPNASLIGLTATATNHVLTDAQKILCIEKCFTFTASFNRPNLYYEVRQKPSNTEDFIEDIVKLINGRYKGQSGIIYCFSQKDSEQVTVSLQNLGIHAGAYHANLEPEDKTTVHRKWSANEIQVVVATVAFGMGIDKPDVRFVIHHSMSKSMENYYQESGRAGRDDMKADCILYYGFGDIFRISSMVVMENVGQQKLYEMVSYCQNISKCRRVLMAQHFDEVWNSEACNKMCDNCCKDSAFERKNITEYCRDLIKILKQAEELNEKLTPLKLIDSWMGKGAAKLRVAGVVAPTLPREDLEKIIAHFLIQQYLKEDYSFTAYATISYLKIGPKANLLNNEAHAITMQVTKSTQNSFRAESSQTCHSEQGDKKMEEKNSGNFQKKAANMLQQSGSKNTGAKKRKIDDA
# Summary of the method: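 50 nM RECQ1T1 preincubated 15 min with compound in Tris pH 8.0 buffer with MgCl2, DTT, Tween-20 and 2.5 ug/ml poly(dI-dC); started with 200 nM TAMRA/BHQ-2 forked duplex and 2 mM ATP. Unwinding read as fluorescence (525/598 nm), two reads 2 h apart.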
# [14] = Quantitative high throughput screen for delayed death inhibitors of the malarial parasite plastid, 96 hour incubation (AID 488745); also: % is scaled to controls: 0 for no effect and ±100 for the full control effect; nearly all actives have a fitted effect of over 70% in size
# Summary of the method: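 Luciferase-expressing P. falciparum in erythrocytes (2% hematocrit, 0.1% parasitemia) incubated with compound for 96 h at 37 C, 5% CO2, in RPMI 1640 with 0.5% Albumax. Growth inhibition read as decreased luminescence.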
# [15] = Quantitative high throughput screen for delayed death inhibitors of the malarial parasite plastid, 48 hour incubation (AID 488752); also: potency is read from the fitted curve at half-maximal effect; nearly all actives have a fitted effect of over 65% in size
# Summary of the method: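 Erythrocytes infected with firefly luciferase-expressing P. falciparum (2% hematocrit, 0.1% parasitemia) cultured with compound for 48 h at 37 C, 5% CO2, in RPMI 1640/0.5% Albumax. Growth inhibition read as loss of luminescence.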
# [16] = molecular target: M-phase phosphoprotein 8 (Homo sapiens) (UniProt Q99549); assay: qHTS Validation Assay for Inhibitors for MPP8 Chromodomain Interactions with Methylated Histone Tails (AID 488949);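 also: AlphaScreen signal from MPP8 chromodomain bound to biotinylated H3K9me3 peptide; top concentration of the series differs between compounds; % is scaled to controls: 0 for no effect and ±100 for the full control effect; nearly all actives have a fitted effect of over 55% in size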
# Chain of M-phase phosphoprotein 8 (Homo sapiens) (Q99549 whole entry, looked up): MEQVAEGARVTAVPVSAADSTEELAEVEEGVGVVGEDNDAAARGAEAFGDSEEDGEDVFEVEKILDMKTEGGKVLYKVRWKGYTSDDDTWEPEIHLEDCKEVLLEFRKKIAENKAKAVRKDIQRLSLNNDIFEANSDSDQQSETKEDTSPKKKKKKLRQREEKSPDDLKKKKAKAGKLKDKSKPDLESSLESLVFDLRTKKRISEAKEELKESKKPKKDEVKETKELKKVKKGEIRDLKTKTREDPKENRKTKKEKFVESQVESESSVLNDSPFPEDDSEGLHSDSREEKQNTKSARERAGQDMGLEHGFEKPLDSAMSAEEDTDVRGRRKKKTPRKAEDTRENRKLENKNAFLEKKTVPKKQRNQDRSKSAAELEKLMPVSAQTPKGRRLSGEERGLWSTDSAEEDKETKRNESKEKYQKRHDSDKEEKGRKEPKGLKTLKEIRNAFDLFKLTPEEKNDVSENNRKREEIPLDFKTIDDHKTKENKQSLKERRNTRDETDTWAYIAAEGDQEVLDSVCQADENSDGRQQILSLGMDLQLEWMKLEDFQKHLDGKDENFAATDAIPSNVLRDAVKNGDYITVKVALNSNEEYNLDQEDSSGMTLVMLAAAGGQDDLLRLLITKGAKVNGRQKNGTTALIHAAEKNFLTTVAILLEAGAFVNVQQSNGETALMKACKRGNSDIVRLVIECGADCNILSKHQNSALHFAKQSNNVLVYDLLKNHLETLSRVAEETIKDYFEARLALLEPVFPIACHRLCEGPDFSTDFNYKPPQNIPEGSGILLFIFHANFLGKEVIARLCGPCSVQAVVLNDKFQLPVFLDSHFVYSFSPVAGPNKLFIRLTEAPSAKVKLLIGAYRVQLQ
# Summary of the method: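 AlphaScreen proximity signal from streptavidin donor and Ni-chelate acceptor beads (10 ug/mL each) reported binding of MPP8 to trimethyl-K9 H3(1-18) peptide, both at 50 nM. The complex formed 30 min before a 30 min compound exposure at room temperature, in PBS pH 7.4.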
# [17] = molecular target: Transient receptor potential cation channel subfamily V member 1 (Homo sapiens) (UniProt Q8NER1); assay: HTS Assay for Compounds that Act as Enhancers of the Vanilloid Receptor 1 (AID 488979); also: 0% is about no effect
# Chain of Transient receptor potential cation channel subfamily V member 1 (Homo sapiens) (Q8NER1 whole entry, looked up): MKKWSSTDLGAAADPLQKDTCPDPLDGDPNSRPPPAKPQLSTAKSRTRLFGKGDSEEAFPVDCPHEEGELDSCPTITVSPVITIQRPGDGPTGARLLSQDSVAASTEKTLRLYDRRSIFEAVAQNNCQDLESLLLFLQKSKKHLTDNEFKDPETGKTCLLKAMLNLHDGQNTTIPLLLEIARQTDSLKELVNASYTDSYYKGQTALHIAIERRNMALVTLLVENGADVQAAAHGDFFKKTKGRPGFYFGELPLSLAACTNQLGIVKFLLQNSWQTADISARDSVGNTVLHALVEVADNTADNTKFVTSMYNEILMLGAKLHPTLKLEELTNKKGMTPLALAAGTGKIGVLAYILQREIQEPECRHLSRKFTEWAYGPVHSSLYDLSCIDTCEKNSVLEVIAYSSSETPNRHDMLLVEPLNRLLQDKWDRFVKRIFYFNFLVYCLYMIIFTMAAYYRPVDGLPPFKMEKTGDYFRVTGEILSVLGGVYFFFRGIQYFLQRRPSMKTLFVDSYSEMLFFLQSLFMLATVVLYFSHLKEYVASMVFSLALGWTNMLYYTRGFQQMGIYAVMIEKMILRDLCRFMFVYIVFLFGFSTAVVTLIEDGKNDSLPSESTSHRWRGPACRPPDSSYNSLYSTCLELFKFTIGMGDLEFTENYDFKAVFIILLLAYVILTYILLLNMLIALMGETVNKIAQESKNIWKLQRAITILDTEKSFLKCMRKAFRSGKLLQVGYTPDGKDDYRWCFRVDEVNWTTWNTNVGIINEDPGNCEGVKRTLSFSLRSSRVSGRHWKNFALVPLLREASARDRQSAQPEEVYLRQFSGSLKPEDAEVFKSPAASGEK
# Summary of the method: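 TRPV1 cells loaded with Fluo-8 calcium dye; compound added and Ca2+ signal (ex 480/em 520 nm) followed 3 min, then capsaicin at EC20 added and read 2 more min to detect enhancement.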
# [18] = molecular target: Thyrotropin receptor (Homo sapiens) (UniProt P16473); assay: qHTS Assay for Antagonists of the Thyroid Stimulating Hormone Receptor (AID 488980); also: 0% is about no effect
# Chain of Thyrotropin receptor (Homo sapiens) (P16473 whole entry, looked up): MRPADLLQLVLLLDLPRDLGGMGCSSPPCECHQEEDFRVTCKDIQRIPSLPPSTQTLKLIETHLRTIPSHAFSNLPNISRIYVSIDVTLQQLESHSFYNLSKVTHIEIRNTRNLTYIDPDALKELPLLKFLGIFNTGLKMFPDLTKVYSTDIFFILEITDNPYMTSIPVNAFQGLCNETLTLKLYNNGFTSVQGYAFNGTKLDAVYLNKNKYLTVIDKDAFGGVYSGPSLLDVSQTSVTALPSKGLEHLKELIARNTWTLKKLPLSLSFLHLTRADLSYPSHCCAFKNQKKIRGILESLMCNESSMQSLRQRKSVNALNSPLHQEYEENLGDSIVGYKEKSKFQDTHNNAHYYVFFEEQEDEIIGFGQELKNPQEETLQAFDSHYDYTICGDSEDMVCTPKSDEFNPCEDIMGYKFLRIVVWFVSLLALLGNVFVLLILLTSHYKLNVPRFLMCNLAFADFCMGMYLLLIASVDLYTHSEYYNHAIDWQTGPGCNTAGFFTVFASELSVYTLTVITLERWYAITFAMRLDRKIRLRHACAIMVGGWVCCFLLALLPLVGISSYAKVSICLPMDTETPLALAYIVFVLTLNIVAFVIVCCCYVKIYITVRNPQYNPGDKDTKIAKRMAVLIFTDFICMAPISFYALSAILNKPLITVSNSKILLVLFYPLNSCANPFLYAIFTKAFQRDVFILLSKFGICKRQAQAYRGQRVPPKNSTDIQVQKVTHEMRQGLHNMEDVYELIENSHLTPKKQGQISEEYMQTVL
# Summary of the method: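 Inhibition of cAMP raised by EC80 TSH (4 nM final) was read by HTRF, with lysate cAMP competing against cAMP-d2 for cryptate antibody after 30 min at room temperature. The cells were transfected HEK293 held in phosphodiesterase inhibitor RO 20-1724 at 70 uM.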
# [19] = molecular target: Galactokinase (Homo sapiens) (UniProt P51570); assay: qHTS Validation Assay for Inhibitors of Human Galactokinase (GALK) (AID 493189); also: 0% is about no effect
# Chain of Galactokinase (Homo sapiens) (P51570 whole entry, looked up): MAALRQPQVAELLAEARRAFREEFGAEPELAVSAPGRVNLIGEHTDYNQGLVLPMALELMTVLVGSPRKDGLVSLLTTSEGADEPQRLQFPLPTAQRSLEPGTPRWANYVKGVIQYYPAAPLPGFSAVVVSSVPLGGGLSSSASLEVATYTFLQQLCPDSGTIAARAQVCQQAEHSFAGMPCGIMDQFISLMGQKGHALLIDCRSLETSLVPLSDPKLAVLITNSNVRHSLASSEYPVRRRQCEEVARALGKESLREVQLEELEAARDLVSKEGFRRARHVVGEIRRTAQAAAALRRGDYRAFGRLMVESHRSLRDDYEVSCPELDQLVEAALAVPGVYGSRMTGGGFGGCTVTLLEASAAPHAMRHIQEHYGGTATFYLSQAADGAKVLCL
# Summary of the method: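 Inhibition was measured as remaining ATP, detected by luciferase luminescence after a 1 h room-temperature reaction. Final conditions: 5 nM GALK, 100 uM galactose, 35 uM ATP, pH 8.0 HEPES buffer.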
# [20] = Validation screen for small molecules that induce DNA re-replication in SW480 colon adenocarcinoma cells (AID 504364); also: 0% is about no effect
# Summary of the method: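 SW480 cells (250/well) exposed 48 h at 37 C, 5% CO2, then Hoechst-stained 40 min. Nuclear DNA content imaged by fluorescence scanning (405 nm excitation, 500-530 nm emission); re-replication scored as increased nuclei with elevated intensity.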
smiles,measurement,setting,value
CN1CCN(C)c2cnc(-c3cnn(Cc4ccccc4)c3)cc2C1,activity,[1],6.86%
same,"activity change, negative = inhibition",[2],5.27% [at 85.7 µM]
same,activity,[3],6.62%
same,activity,[4],8.78%
O=C(Nc1ccc2c(N3CCOCC3)ncnc2c1)c1cccc(Cl)c1,activity,[1],-10.9%
same,"activity change, negative = inhibition",[2],-4.21%
same,activity,[3],-7.95%
same,activity,[4],-22.8%
C[S+](=O)([O-])N1CCC(Cn2ccc3c(N4CCOCC4)nc(-c4cccc5[nH]ncc45)cc32)CC1,activity,[1],-13.4%
same,"activity change, negative = inhibition",[2],-3.16%
same,activity,[3],-5.17%
same,activity,[4],-54.3%
COc1ncccc1-c1nccn2c(C3CN(Cc4ccccc4O)C3)ncc12,activity,[1],2.23%
same,"activity change, negative = inhibition",[2],2.06% [at 85.7 µM]
same,activity,[3],7.78%
same,activity,[4],3.8%
c1ccc(CN2CCNc3cnc(Nc4ccc(N5CCOCC5)cc4)cc3C2)cc1,activity,[1],-14.6%
same,"activity change, negative = inhibition",[2],-9.27% [at 85.7 µM]
same,activity,[3],-15%
same,activity,[4],-10.3%
Cc1ccc(CN2C(=O)c3ccc(-c4ccco4)n3CC2(C)C(=O)NCc2ccc(Cl)cc2)cc1 (stereo unspecified),activity,[1],0%
same,Potency,[2],inactive
same,activity,[3],-6.21%
same,activity,[4],1.57%
Cc1cnc(CCNC(=O)c2n[nH]c(=O)c3ccccc23)n1C1CCCCC1,activity,[1],-2.57%
same,"activity change, negative = inhibition",[2],5.31%
same,activity,[3],-0.405%
same,activity,[4],-2.34%
CC(=O)O[C@]1(C(C)=O)CC[C@H]2C3C=C(Cl)C4=CC(=O)[C@@H]5C[C@H]5[C@]4(C)C3CC[C@@]21C (stereo partly specified),Potency,[5],inactive
same,Potency,[6],inactive
same,Potency,[7],12.6 µM (active)
same,Potency,[8],10 µM (active)
same,Potency,[9],8.91 µM (active)
same,Potency,[10],14.1 µM (active)
same,Potency,[11],8.91 µM (active)
same,Potency,[12],12.6 µM (active)
same,outcome,[13],inactive
same,Potency,[14],inactive
same,Potency,[15],9.28 µM (active)
same,Potency,[16],inactive
same,outcome,[17],inactive
same,outcome,[18],inactive
same,outcome,[19],inactive
same,Potency,[20],inactive
C[C@H]1CN(C(=O)Nc2ccc(F)cc2F)C[C@@H]1c1nc(-c2ccccc2)no1,activity,[1],6.81%
same,Potency,[2],0.769 µM (active)
same,activity,[3],-92.4%
same,activity,[4],9.33%
C1=C(c2nc(-c3ccncc3)cc3c2ccn3Cc2cccnc2)CCOC1,activity,[1],-19%
same,"activity change, negative = inhibition",[2],-9.57% [at 85.7 µM]
same,activity,[3],-8.71%
same,activity,[4],-24.5%
O=C(Nc1ccc(F)c(Cl)c1)N1CCn2cccc2C1Cc1ccccc1 (stereo unspecified),activity,[1],-2.26%
same,"activity change, negative = inhibition",[2],1.87%
same,activity,[3],-5.36%
same,activity,[4],-6.59%
Cc1ccc(NS(=O)(=O)c2ccc3[nH]c(=O)[nH]c3c2)cc1F,activity,[1],-8.47%
same,"activity change, negative = inhibition",[2],-6.18%
same,activity,[3],-16.3%
same,activity,[4],-45.9%
CCCNc1cc(N2CCC(CCC(=O)NCCN3CCCCCC3)CC2)ncn1,activity,[1],7.42%
same,"activity change, negative = inhibition",[2],8.04%
same,activity,[3],-8.06%
same,activity,[4],0.426%
c1ccc(-c2[nH]nc3ncc(-c4cn[nH]c4)nc23)cc1,activity,[1],-73.4%
same,Potency,[2],31.2 µM (active)
same,activity,[3],-59.9%
same,activity,[4],-83.4%
COc1cccc(NC(=O)Cn2c(=O)oc3cc(S(=O)(=O)N4CC(C)CC(C)C4)ccc32)c1 (stereo unspecified),activity,[1],3.17%
same,"activity change, negative = inhibition",[2],0%
same,activity,[3],-1.21%
same,activity,[4],-70.5%
CC1CCN(CCCNC(=O)CCc2nnc3n(Cc4ccccc4)c(=O)c4ccccc4n23)CC1,activity,[1],0.801%
same,"activity change, negative = inhibition",[2],0%
same,activity,[3],-2.83%
same,activity,[4],2.06%

# From PubChem BioAssay (NCATS)
